Measured values: PubChem BioAssay
The source made the active and inactive calls.

Key:
[1] = tested on: Human papillomavirus type 1a protein E7 (residues 44-93); experiment: small molecules binding HPV E7 44-93 – biochemical, small-molecule microarray, residues 44-93, 635 nm fluorescence, primary screen (AID 1108); conditions: fluorescence 635 nm, higher = more signal;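 also: E7 fragment applied at 1 µg/mL in TBST for 1 h at 4 C; score combines spot fluorescence with its signal to noise ratio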
[2] = hepatitis C replication reporter changes, two-sided – Huh7 cells, luciferase reporter, HCV replication inhibitor project, primary screen (AID 1109); conditions: Huh7 HCV replicon luciferase reporter, 48 h; higher = more signal;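 also: huh7 hepatoma cells harbouring a luciferase neomycin HCV replicon reporter; luciferase luminescence as measure of HCV replicon replication; test concentration not given here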
[3] = target: Left-right determination factor 2 (Homo sapiens) (UniProt O00292); experiment: small molecules binding LEFTY2 protein – biochemical, small-molecule microarray, 635 nm fluorescence scan, primary screen (AID 1110); conditions: higher = more signal
[4] = target: Calmodulin-1 (Homo sapiens) (UniProt P0DP23); experiment: small molecules binding calmodulin-1 with EGTA – biochemical, small-molecule microarray, Cy5-labelled CALM1, profiling panel (AID 1111); conditions: Cy5-CALM1 binding fluorescence, higher = more signal;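 also: labelled calmodulin applied in Tris saline Tween buffer holding calcium plus EGTA and DTT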
[5] = target: Calmodulin-1 (Homo sapiens) (UniProt P0DP23); experiment: small molecules binding Ca-loaded calmodulin-1 – biochemical, small-molecule microarray, Cy5-labelled CALM1, plus calcium, artefact control for SMM control-protein annotation, profiling panel (AID 1112); conditions: Cy5-CALM1 binding fluorescence, higher = more signal;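 also: score merges spot fluorescence with signal to noise from triplicate slides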
[6] = probe aWnt5a binding to arrayed compounds – biochemical, biotinylated probe, 635/667 nm fluorescence, primary screen (AID 1113); conditions: small-molecule microarray, higher = more signal;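 also: score merges 667 nm fluorescence intensity with signal-to-noise per printed feature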
[7] = probe aShh binding to arrayed compounds – biochemical, biotinylated probe, 635/667 nm fluorescence, primary screen (AID 1114); conditions: small-molecule microarray, higher = more signal;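 also: probe is biotin-labelled aShh protein from a stem cell growth factor screen; measures binding of labelled protein to compounds printed on the slide; score merges feature fluorescence at 667 nm with signal-to-noise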
[8] = probe aNog binding to arrayed compounds – biochemical, biotinylated probe, 635/667 nm fluorescence, primary screen (AID 1115); conditions: small-molecule microarray, higher = more signal;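 also: probe is biotinylated aNog protein used at 0.15 µg/mL for 1 h at 4 C; z-score combines 667 nm fluorescence of each spot with its signal to noise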
[9] = target: Torsin-1A-interacting protein 1 (Homo sapiens) (UniProt Q5JTV8); experiment: compound microarray binding of lysate hLAP1 – cell lysate, small-molecule microarray, COS7 lysate, 635/667 nm fluorescence, primary screen (AID 1116); conditions: 635 nm fluorescence, higher = more signal
[10] = target: Alpha-bungarotoxin (Bungarus multicinctus) (UniProt P60615); experiment: compounds binding labelled alpha-BTX control protein – biochemical, small-molecule microarray, Alexa647 label, 635/667 nm fluorescence, artefact control for SMM control protein annotation, profiling panel (AID 1117); conditions: alpha-BTX-A647 binding fluorescence, higher = more signal
[11] = target: Albumin (Bos taurus) (UniProt P02769); experiment: compounds binding labelled BSA control protein – biochemical, small-molecule microarray, Alexa647 label, 635/667 nm fluorescence, artefact control for SMM control protein annotation, profiling panel (AID 1118); conditions: BSA-A647 binding, fluorescence 635 nm, higher = more signal;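 also: score merges 667 nm emission intensity and signal-to-noise per printed compound spot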
[12] = probe aXIP binding to arrayed compounds – biochemical, NeuroSMM set, 635/667 nm fluorescence, primary screen (AID 1119); conditions: small-molecule microarray, higher = more signal, called active from +8 up or from −8 down;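 also: probe is the protein aXip251-270 applied at 1 µg/mL to compound-printed slides; binding of probe to printed compounds measured as 667 nm fluorescence plus signal to noise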
[13] = probe aNOTCH3 binding on compound microarray – biochemical, small-molecule microarray, 635/667 nm fluorescence, primary screen (AID 1120); conditions: higher = more signal;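 also: probe is a biotin-tagged antibody raised against NOTCH3 rather than NOTCH3 protein; score merges spot fluorescence near 667 nm with spot signal to noise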
[14] = probe aNOTCH2 binding on compound microarray – biochemical, small-molecule microarray, 635/667 nm fluorescence, primary screen (AID 1121); conditions: higher = more signal;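 also: score merges feature fluorescence read at 667 nm with its signal to noise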
[15] = target: Carbonic anhydrase 2 (Homo sapiens) (UniProt P00918); experiment: compounds binding carbonic anhydrase 2 – biochemical, small-molecule microarray, Alexa647-labelled CAII, profiling panel (AID 1122); conditions: CAII-A647 binding fluorescence, higher = more signal
[16] = COS7 lysate on small-molecule microarray, probe aHis, 635 nm (AID 1123); conditions: COS7 cell lysate, fluorescence, higher = more signal;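 also: z-score combines 667nm fluorescence intensity with signal-to-noise per printed compound spot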
[17] = probe aLAP1 signal on lysate-treated microarray – cell lysate, small-molecule microarray, COS7 lysate, primary screen (AID 1124); conditions: probe aLAP1, fluorescence, higher = more signal;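 also: lysate comes from COS7 cells expressing LAP1 and is applied at 0.3 µg/mL; score merges spot fluorescence near 667 nm with signal-to-noise over triplicate slides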
[18] = tested on: Sam68 (KHDRBS1); experiment: compounds binding KHDRBS1 protein – biochemical, small-molecule microarray, 635 nm fluorescence, primary screen (AID 1125); conditions: higher = more signal;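 also: score merges 667 nm channel intensity with signal to noise over triplicate slides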
[19] = tested on: Chordin-like protein 2 (CHRDL2); experiment: compounds binding chordin-like 2 – biochemical, small-molecule microarray, 635 nm fluorescence, primary screen (AID 1126); conditions: fluorescence 635 nm, higher = more signal;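 also: printed compound slides probed with Chrdl2 protein at 4 µg/mL for 1 h at 4 C; score merges 667 nm emission intensity with signal to noise over three replicate slides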
[20] = target: Concanavalin-A (Canavalia ensiformis) (UniProt P02866); experiment: compounds binding concanavalin A lectin – biochemical, small-molecule microarray, Alexa647 label, 635 nm, artefact control for SMM control protein annotation, primary screen (AID 1127); conditions: ConA-A647 binding fluorescence, higher = more signal;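 also: z combines 667 nm emission intensity with signal-to-noise across three replicate slides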
Concanavalin-A (Canavalia ensiformis), sequence (P02866 whole entry, looked up): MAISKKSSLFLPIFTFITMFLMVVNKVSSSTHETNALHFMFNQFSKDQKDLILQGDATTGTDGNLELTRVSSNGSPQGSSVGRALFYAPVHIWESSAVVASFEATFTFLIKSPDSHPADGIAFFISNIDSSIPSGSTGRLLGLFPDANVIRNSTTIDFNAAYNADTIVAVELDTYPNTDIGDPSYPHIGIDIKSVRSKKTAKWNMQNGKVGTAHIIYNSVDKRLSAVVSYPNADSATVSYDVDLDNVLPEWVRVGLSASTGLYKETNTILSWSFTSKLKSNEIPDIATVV

Albumin (Bos taurus), sequence (P02769 whole entry, looked up): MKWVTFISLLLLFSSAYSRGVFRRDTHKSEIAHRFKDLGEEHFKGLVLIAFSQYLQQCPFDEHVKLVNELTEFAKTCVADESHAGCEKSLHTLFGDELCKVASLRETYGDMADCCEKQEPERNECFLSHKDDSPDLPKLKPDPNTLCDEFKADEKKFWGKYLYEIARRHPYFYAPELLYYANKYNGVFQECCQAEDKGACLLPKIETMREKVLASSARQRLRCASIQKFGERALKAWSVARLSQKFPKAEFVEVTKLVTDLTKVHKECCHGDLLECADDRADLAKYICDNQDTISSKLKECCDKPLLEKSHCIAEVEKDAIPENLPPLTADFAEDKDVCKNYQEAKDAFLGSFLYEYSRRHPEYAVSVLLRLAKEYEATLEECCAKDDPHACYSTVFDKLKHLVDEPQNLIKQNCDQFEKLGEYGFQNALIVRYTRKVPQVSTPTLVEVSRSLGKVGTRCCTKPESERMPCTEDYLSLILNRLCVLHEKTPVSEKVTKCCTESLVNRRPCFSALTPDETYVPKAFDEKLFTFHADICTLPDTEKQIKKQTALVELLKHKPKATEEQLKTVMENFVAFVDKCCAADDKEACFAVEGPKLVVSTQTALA
Torsin-1A-interacting protein 1 (Homo sapiens), sequence (Q5JTV8 whole entry, looked up): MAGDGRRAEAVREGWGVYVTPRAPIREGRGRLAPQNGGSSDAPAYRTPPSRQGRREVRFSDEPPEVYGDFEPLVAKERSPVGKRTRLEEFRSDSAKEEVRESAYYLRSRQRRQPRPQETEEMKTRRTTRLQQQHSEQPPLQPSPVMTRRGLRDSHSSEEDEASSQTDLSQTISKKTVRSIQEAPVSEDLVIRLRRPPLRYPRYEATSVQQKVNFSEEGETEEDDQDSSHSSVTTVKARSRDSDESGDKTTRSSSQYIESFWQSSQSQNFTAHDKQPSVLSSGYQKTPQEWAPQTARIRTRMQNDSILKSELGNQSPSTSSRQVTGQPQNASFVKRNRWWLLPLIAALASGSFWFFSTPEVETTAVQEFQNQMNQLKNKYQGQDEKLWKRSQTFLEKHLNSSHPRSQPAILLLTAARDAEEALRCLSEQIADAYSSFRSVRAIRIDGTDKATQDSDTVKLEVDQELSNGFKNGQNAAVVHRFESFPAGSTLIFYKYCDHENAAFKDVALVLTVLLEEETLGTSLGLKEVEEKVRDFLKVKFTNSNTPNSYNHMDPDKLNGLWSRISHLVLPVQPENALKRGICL
Left-right determination factor 2 (Homo sapiens), sequence (O00292 whole entry, looked up): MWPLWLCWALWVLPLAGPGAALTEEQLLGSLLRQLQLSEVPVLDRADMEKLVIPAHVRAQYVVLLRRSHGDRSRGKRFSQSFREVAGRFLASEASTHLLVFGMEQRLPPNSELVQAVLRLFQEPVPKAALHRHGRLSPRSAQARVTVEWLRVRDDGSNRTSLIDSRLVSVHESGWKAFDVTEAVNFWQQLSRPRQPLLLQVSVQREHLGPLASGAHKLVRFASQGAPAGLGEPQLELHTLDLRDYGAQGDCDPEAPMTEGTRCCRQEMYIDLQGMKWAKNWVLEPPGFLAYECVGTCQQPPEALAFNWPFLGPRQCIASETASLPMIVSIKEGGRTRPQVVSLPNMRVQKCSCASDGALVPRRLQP
Alpha-bungarotoxin (Bungarus multicinctus), sequence (P60615 whole entry, looked up): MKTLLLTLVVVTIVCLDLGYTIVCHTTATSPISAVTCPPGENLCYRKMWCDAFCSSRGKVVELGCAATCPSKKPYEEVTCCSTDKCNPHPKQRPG

Compound | composite z-score [1] | z-score [2] | composite z-score [3] | composite z-score [4] | composite z-score [5] | composite z-score [6] | composite z-score [7] | composite z-score [8] | composite z-score [9] | composite z-score [10] | composite z-score [11] | composite Z-score [12] | composite z-score [13] | composite z-score [14] | composite z-score [15] | composite z-score [16] | composite z-score [17] | composite z-score [18] | composite z-score [19] | composite z-score [20]
O=C1O[C@@H](c2ccccc2)[C@@H](c2ccccc2)N2[C@@H](c3ccc(O)cc3)[C@]3(C(=O)Nc4ccc(C#CC5=CCCCC5)cc43)[C@@H](C(=O)O)[C@H]12 | 0.2 | 0.0664 | 0.0765 | 2.02 | 0.999 | -0.0077 | 0.123 | 0.413 | 1.55 | 1.17 | 0.885 | 0.341 (inactive) | 0.139 | 0.0685 | 0.715 | 1.86 | 0.788 | 1.32 | -0.194 | 0.9
CC(C)CNC(=O)[C@@]1(c2ccc([N+](=O)[O-])cc2)CC(=O)N(CC23CC4CC(CC(C4)C2)C3)[C@@H]1c1ccc(CO)cc1 | 1.07 | -2.62 | -0.15 | -0.367 | 0.113 | 0.0215 | -0.0709 | 1.23 | 1.96 | 0.438 | 0.152 | 0.0585 (inactive) | 0.157 | 0.014 | 0.523 | 1.42 | 1.15 | 1.04 | 0.201 | 0.73
O=C1OCCC=C[C@H]2OC34C=CCN(Cc5ccccc5)C(=O)[C@H]3N(CCCCCO)C(=O)[C@@H]4C12 (stereo not given in full) | 1.1 | -0.481 | -1.24 | -0.565 | 0.13 | -0.091 | -0.154 | -0.177 | 1.95 | -1.06 | 0.863 | 0.452 (inactive) | -0.28 | -0.173 | 0.763 | 2.1 | 0.743 | 0.954 | -1.32 | -0.262
COCCOC(=O)N1C(=O)[C@@]2(c3ccccc31)[C@H](c1ccc(O)cc1)N1[C@H](c3ccccc3)[C@H](c3ccccc3)OC(=O)[C@H]1[C@@H]2C(=O)N1CCc2cc(OC)c(OC)cc2C1 | 0.607 | -1.47 | 1.01 | 0.889 | 0.579 | -0.0819 | -0.214 | -0.533 | 0.811 | 0.789 | -0.361 | 2.47 (inactive) | 0.128 | 0.0712 | 0.136 | 1.76 | 0.288 | 1.32 | 1.44 | 1.13
COCCOC(=O)N1C(=O)[C@@]2(c3cc(C#CCC(C(=O)OC)C(=O)OC)ccc31)[C@H](C(=O)N1CCN(c3ncccn3)CC1)[C@H]1C(=O)O[C@H](c3ccccc3)[C@H](c3ccccc3)N1[C@@H]2c1ccc(OCCO)cc1 | 1.34 | -0.974 | 0.521 | 0.505 | -0.127 | -0.0778 | -0.2 | -0.213 | 0.383 | 0.536 | 0.727 | 1.44 (inactive) | 0.0097 | -0.14 | 0.323 | 1.35 | 0.522 | 1.3 | 0.17 | 1.09
O=C1O[C@@H](c2ccccc2)[C@@H](c2ccccc2)N2[C@@H](c3ccc(OCCO)cc3)[C@]3(C(=O)Nc4ccc(C#CC5=CCCCC5)cc43)[C@@H](C(=O)O)[C@H]12 | 0.594 | -1.63 | 0.374 | 2.23 | 1.15 | -0.102 | -0.107 | 0.167 | 1.57 | 2.89 | 0.953 | 0.556 (inactive) | 0.206 | 0.0588 | 0.499 | 0.866 | 0.711 | 1.3 | 0.0501 | 1.16
O=C/C=C/c1ccc2c(c1)OCO2 | 0.283 | 0.301 | 0.528 | -1.18 | -0.755 | -0.0748 | -0.35 | -0.441 | 0.122 | 0.591 | -0.776 | 0.16 (inactive) | -0.0883 | -0.109 | -0.0937 | -0.408 | 1.57 | 0.256 | 1.11 | 0.176
COCCOC(=O)N1C(=O)[C@@]2(c3cc(C#CCNC(N)=O)ccc31)[C@H](c1ccc(OCCO)cc1)N1[C@H](c3ccccc3)[C@H](c3ccccc3)OC(=O)[C@H]1[C@@H]2C(=O)N1CCc2cc(OC)c(OC)cc2C1 | 0.901 | -0.966 | 0.603 | 0.243 | 0.273 | -0.148 | -0.0035 | -0.0428 | 0.743 | 0.664 | -1.03 | -0.0505 (inactive) | 0.112 | -0.0349 | 0.22 | 0.592 | 0.127 | 0.498 | 0.756 | 0.878
